Assay outcomes as filed in PubChem BioAssay.
The entries come from a sample that favours hits as a whole.
ALOX12 inh – blocks human arachidonate 12S-lipoxygenase; 580,000 tested, 1.1% active; purified 12hLO, xylenol orange hydroperoxide absorbance; Potency, µM (doses to about 108 µM), for the others: at the highest dose activity change, negative = inhibition, usual class: inhibitors; AID 1671190; further: on the % scale 0 is the no-effect control and ±100 the full control effect
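Purified human 12hLO at 150 nM in 25 mM Hepes, 0.01% Triton X-100, pH 7.0, preincubated 15 min at room temperature with compound. Reaction started with 40 uM arachidonic acid, 30 min at room temperature. Hydroperoxide measured by Fe-xylenol orange, 573/405 nm absorbance ratio.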
G9a inh – inhibitors of human histone lysine methyltransferase G9a; Q96KQ7; G9a H3K9 monomethylation, AlphaScreen, 2 h; 350,000 tested, 8.8% active; Potency, µM (highest dose often 102 µM), for inactives: at the top dose activity, negative = inhibition, actives largely listed as inhibitors; AID 504332; further: on the % scale 0 is the no-effect control and ±100 the full control effect; nearly all actives have a fitted effect of over 75% in size
Target sequence (Q96KQ7 913-1193 limits assumed): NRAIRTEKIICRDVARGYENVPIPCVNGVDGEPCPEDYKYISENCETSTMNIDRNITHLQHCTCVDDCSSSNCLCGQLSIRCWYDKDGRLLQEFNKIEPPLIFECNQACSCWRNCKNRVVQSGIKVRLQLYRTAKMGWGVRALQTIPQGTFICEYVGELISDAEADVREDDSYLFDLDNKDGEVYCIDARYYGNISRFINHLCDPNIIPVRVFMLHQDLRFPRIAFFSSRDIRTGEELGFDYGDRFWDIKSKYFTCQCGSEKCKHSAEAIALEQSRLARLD
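Quantitative HTS format: methyltransferase activity on a biotin-tagged H3K9 peptide is measured by AlphaScreen, using a rabbit anti-monomethyl-H3K9 antibody with streptavidin donor and anti-IgG acceptor beads. Final levels are 20 nM enzyme, 500 nM peptide, 20 uM SAM; 2 h RT.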
VDR inh – blocks the human vitamin D receptor; P11473; VDR-SRC2-3 peptide fluorescence polarization, 2 h; Potency, µM, for inactives: max response, negative = inhibition, most hits filed as inhibitors; 400,000 tested, 0.93% active; AID 504847; further: on the % scale 0 is the no-effect control and ±100 the full control effect
Target sequence (P11473 whole entry, looked up): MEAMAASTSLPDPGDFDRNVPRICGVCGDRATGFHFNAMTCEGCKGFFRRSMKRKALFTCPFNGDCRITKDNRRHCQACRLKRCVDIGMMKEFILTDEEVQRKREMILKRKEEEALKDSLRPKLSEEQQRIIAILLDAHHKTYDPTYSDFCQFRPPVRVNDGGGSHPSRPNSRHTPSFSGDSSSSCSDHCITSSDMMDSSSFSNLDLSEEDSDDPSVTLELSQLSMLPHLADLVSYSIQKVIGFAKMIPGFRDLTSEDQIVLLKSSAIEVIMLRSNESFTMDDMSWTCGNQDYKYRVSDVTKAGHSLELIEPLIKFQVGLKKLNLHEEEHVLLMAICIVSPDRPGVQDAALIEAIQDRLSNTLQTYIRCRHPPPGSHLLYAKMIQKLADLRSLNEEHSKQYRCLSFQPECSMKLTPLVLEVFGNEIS
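After 23 nl compound addition and a short centrifugation, plates sat for 2 hours at ambient temperature; polarization of fluorescence then indicated loss of VDR binding to peptide SRC2-3.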
Sfp PPTase inh – blocks B. subtilis Sfp PPTase activity; Biochemical Sfp PPTase activity, qHTS; 310,000 tested, 3.5% active; Q9F4F7; Potency, µM, for the others: largest response in the series, negative = inhibition, usual class: inhibitors; AID 1490;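 further: the enzyme is Sfp with the accession as filed and its product quenches rhodamine fluorescence; 0% = enzyme reaction without inhibitor and -100% = no enzyme wells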
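Fluorescence-quenching assay: 15 nM Sfp-PPTase preincubated 15 min at room temperature with compound, then 5 uM rhodamine-CoA and 12.5 uM BHQ-2-labelled YbbR peptide added. Fluorescence (ex 525/em 598 nm) read at start and after 30 min; difference gives rate.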
GRP78 ERSR act – ER stress response induction in glioma; U87-MG GRP78 promoter luciferase reporter, 16 h; Potency, µM, without a hit: at the top dose activation, hits mostly activators; 420,000 tested, 0.02% active; further: series mostly up to about 76 µM; % of control where 0% means no effect; nearly all actives have a fitted effect of over 35% in size
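Stably transfected U87-MG human glioma cells carrying a GRP78-based luminescent sensor were seeded at 1000 cells/well, pin-dosed with compounds and incubated 16 h. Luciferase reagent was then added, and end-point luminescence was read after 10 min at room temperature.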
An asterisk follows results filed as active; [ ] = another dose, or the depositor's remark. The call rests on the fitted dose curve; in most records, active means well fitted curve in the direction sought with a large enough effect; inconclusive means small, poorly fitted or top-dose-only effect, or another doubt; inactive means no such curve, though single readings can be large; an effect the other way counts as inactive or inconclusive. Potency means the concentration at half of the fitted maximal effect.

Results for O=C(OCc1ccc(C(F)(F)F)cc1)c1cc2c(cc1[N+](=O)[O-])OCCO2 ?
ALOX12 inh: 7%

What do the screens show for `CC1CCCN(c2ccc([N+](=O)[O-])s2)C1` (stereo not given)?
ALOX12 inh: inconclusive; G9a inh: 25µM*; VDR inh: -27%; Sfp PPTase inh: 50µM*; GRP78 ERSR act: 6%

Results for CCc1nnc(NC(=O)CSc2nnc(CSc3nc(C)cc(C)n3)o2)s1 ?
ALOX12 inh: 3%; G9a inh: 40µM*; VDR inh: 1%; Sfp PPTase inh: 50µM*; GRP78 ERSR act: -2%

What do the screens show for `COc1cc(/C=C/c2nc(-c3ccccc3)nc(-c3ccccc3O)n2)cc(OC)c1OC`?
ALOX12 inh: 30%

What do the screens show for `CCOc1ccc(CC(=O)N2CCN(c3cc(-c4ccc(OC)cc4)[nH]n3)CC2)cc1`?
ALOX12 inh: 25%

What do the screens show for `COc1ccccc1/C=C1\C(=O)Nc2ccccc21`?
ALOX12 inh: inconclusive; G9a inh: 3%; VDR inh: -28%; Sfp PPTase inh: 0%; GRP78 ERSR act: 9%

What do the screens show for `CCOC(=O)CSc1ccc2nnc(-c3cccs3)n2n1`?
ALOX12 inh: inconclusive; G9a inh: 10µM*; VDR inh: 0%; Sfp PPTase inh: -5%; GRP78 ERSR act: 2%

Results for CC(=O)Nc1ccc(N2CCCCC2)cc1 ?
ALOX12 inh: 3%; G9a inh: inconclusive; VDR inh: 1%; Sfp PPTase inh: 22%; GRP78 ERSR act: 8%

How did COC(=O)c1ccc(CSc2nc3ccc(Cl)cc3[nH]2)o1 do in these assays?
ALOX12 inh: 0%; G9a inh: inconclusive; VDR inh: -4%; Sfp PPTase inh: 9%; GRP78 ERSR act: -3%

Results for Cc1ccccc1NC(=O)CCS(=O)(=O)c1ccc2c(c1)NC(=O)CS2 ?
ALOX12 inh: -23%

Results for CC(C)(C)c1ccc(C(=O)NC(=S)Nc2nc3c(s2)CCCC3)cc1 ?
ALOX12 inh: 45µM*; G9a inh: -1%[59 µM]; VDR inh: -10%; Sfp PPTase inh: 17%; GRP78 ERSR act: 1%

What do the screens show for `COc1ccc(-c2nc(CN3CCN(C(=O)c4ccco4)CC3)c(C)o2)cc1OC`?
ALOX12 inh: 1%; G9a inh: 56µM*; VDR inh: -13%; Sfp PPTase inh: 6%; GRP78 ERSR act: -4%

What do the screens show for `Cc1ccccc1C(=O)N1CCN(Cc2cccc3cccnc23)CC1`?
ALOX12 inh: 7%

How did Cc1ccccc1S(=O)(=O)N1C(c2ccc(Cl)c(Cl)c2)CC=C(C(=O)O)C1c1cccc(Br)c1 (stereo not given) do in these assays?
ALOX12 inh: 50µM*

What do the screens show for `CCCCN1/C(=C/c2ccc3ccccc3[n+]2CC)Sc2ccccc21`?
G9a inh: 32µM*; VDR inh: 8%; Sfp PPTase inh: -16%; GRP78 ERSR act: -8%

What do the screens show for `O=C(O)c1ccc(NC2=C/C(=N/S(=O)(=O)c3ccccc3)c3ccccc3C2=O)cc1`?
ALOX12 inh: inconclusive; G9a inh: 13µM*; VDR inh: inconclusive; Sfp PPTase inh: -11%; GRP78 ERSR act: -14%

Results for Cc1nn(-c2ccccc2)c(OC(=O)C(C)C)c1Sc1ccccc1 ?
ALOX12 inh: inconclusive; G9a inh: 1.6µM*; VDR inh: 71µM*; GRP78 ERSR act: -1%

How did C=CCn1c(-n2nc(C)c(C)c2C)nc2c1c(=O)[nH]c(=O)n2C do in these assays?
ALOX12 inh: 25%

What do the screens show for `N#Cc1cnn(-c2ccccc2)c1N`?
ALOX12 inh: 7%; G9a inh: 13%[59 µM]; VDR inh: -3%; Sfp PPTase inh: -10%; GRP78 ERSR act: -3%

What do the screens show for `COc1cccc(/C=C2\Oc3cc(OC(=O)C(C)(C)C)ccc3C2=O)c1OC`?
ALOX12 inh: -2%

How did Cc1nc2c3ccccc3nn2c(C)c1CCC(=O)Nc1ccc(C(N)=O)cc1 do in these assays?
ALOX12 inh: 29%

How did Nc1ccc2nc(CCc3ccccc3)[nH]c2c1 do in these assays?
ALOX12 inh: 12%; G9a inh: 7.9µM*; VDR inh: -6%; Sfp PPTase inh: inconclusive; GRP78 ERSR act: -2%

What do the screens show for `O=C(NNS(=O)(=O)c1ccc([N+](=O)[O-])cc1)C(=O)Nc1cccc(C(=O)O)c1`?
ALOX12 inh: inconclusive; G9a inh: 8.9µM*; VDR inh: 5%; Sfp PPTase inh: 40µM*; GRP78 ERSR act: -3%

How did CCN(CC)c1ccc(C2C(C(=O)OCCOC)=C(C)NC3=C2C(=O)CCC3)cc1 (stereo not given) do in these assays?
ALOX12 inh: -12%; G9a inh: 4.5µM*; VDR inh: 4%; Sfp PPTase inh: -3%; GRP78 ERSR act: -3%

Results for N#Cc1ccccc1S(=O)(=O)N1CCN(C(=O)c2cc3c(s2)CCC3)CC1 ?
ALOX12 inh: -5%; G9a inh: 35µM*; VDR inh: -17%; GRP78 ERSR act: -2%

Results for Cc1sc2nc(C(C)C)oc(=O)c2c1C ?
ALOX12 inh: -25%; G9a inh: 45%[12.7 µM]; VDR inh: -6%; Sfp PPTase inh: 14%; GRP78 ERSR act: -2%

How did Oc1ccc2[nH]cnc2c1CN1CCCCC1 do in these assays?
ALOX12 inh: 272%; G9a inh: 5.6µM*; VDR inh: 8%; Sfp PPTase inh: -18%; GRP78 ERSR act: -7%

Results for O=C(C1CCCCC1)N1CCCC2(CC(c3cccc(C(F)(F)F)c3)=NO2)C1 (stereo not given) ?
ALOX12 inh: 0%[6.33 µM]

Results for O=C(Nc1ccc2oc(=O)ccc2c1)c1cccc2c(Cl)cccc12 ?
ALOX12 inh: -3%

What do the screens show for `COc1cc2c(cc1OC)CN(C(=O)CCc1c[nH]c3ccccc13)[C@H](C(=O)O)C2`?
ALOX12 inh: 0%; G9a inh: 71µM*; VDR inh: -2%; Sfp PPTase inh: 11%; GRP78 ERSR act: -6%

How did C=CCn1c(SCC(=O)Nc2cccc(C)c2)nnc1-c1cnccn1 do in these assays?
ALOX12 inh: 3%; G9a inh: 2%[59 µM]; VDR inh: 8%; Sfp PPTase inh: 5%; GRP78 ERSR act: -1%

What do the screens show for `COc1ccccc1N1CCN(C(=O)c2ccc([N+](=O)[O-])s2)CC1`?
ALOX12 inh: 7%; G9a inh: 45µM*; VDR inh: -14%; Sfp PPTase inh: 2%; GRP78 ERSR act: -1%

Results for CC1(CNc2ccccc2)COc2ccc(C(=O)NCCc3ccccc3)cc2N1 (stereo not given) ?
ALOX12 inh: 4%[176 µM]

Results for Cc1nc2ccc(S(=O)(=O)Nc3cccc(-c4nc5cccnc5s4)c3C)cc2s1 ?
ALOX12 inh: 2%; G9a inh: 50µM*; VDR inh: -20%; Sfp PPTase inh: -4%; GRP78 ERSR act: -2%

How did Cc1ccccc1OC(=O)c1ccc(-c2ccccc2)cc1 do in these assays?
ALOX12 inh: 1%

How did S=C(NCCC(c1ccccc1)c1ccccc1)Nc1cccc(Cl)c1 do in these assays?
ALOX12 inh: 22µM*; G9a inh: -9%[0.501 µM]; VDR inh: -2%; Sfp PPTase inh: 12%; GRP78 ERSR act: -5%
